{"source": "PubChem BioAssay AID651692", "about": "(Broad Institute, 2012)", "note": "Measured potencies and affinities stand elsewhere. A number with no mark means an inactive call.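 Rule for the calls: active = fitted half-maximal concentration for loss of cell signal no higher than twice the top valid tested concentration; inconclusive = flat curve at 30 to 70% inhibition, or poor fit; inactive = flat within 30%, signal rise, or potency above limit.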"}
{"test": "cytotoxicity toward MDA-MB-231 breast cancer cells – cell-based, CellTiter-Glo luminescence, cherry-pick, cytotoxicity control for RAD54 inhibitor project, dose response (AID 651692);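 note: 0% = median of sample compound wells and -100% = staurosporine control wells; more negative values mean stronger loss of viable cell signal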", "settings": "MDA-MB-231 viability, 24 h; series mostly up to 26 µM; activity change, negative = growth inhibition: at the top concentration", "units": {"activity change, negative = growth inhibition": "%"}}
{"smiles": "CCNC1CCC(Nc2ccnc3cc(Cl)ccc23)CC1", "note": "(stereo not given)", "activity change, negative = growth inhibition": 5.14}
{"smiles": "O=C(COc1ccc2c(c1)oc(=O)c1ccccc12)NCCCN1CCOCC1", "activity change, negative = growth inhibition": 4.58}
{"smiles": "Nc1cc2ccncc2c2ccccc12", "activity change, negative = growth inhibition": 0.699}
{"smiles": "CCCN(CCC)CCCNC(=O)c1cc2c(=O)n(C)c3ccccc3c2n1C", "activity change, negative = growth inhibition": -6.99}
{"smiles": "c1ccc(-c2nc(NCCCn3ccnc3)c3oc4ccccc4c3n2)cc1", "activity change, negative = growth inhibition": -13.3}
{"smiles": "CSc1nc(SCC(N)=O)c2c3c(sc2n1)CN(C)CC3", "activity change, negative = growth inhibition": -1.15}
{"smiles": "COc1cc2nc(N(C)C)nc(N)c2cc1OC", "activity change, negative = growth inhibition": 0.925}
{"smiles": "CCOC(=O)Nc1c2ccccc2nc2ccccc12", "activity change, negative = growth inhibition": 7.91}
{"smiles": "Cc1ccc2nc3c(c(N)c2c1)CCN3c1ccccc1", "activity change, negative = growth inhibition": 0.308}
{"smiles": "c1ccc(-c2nnc(SCc3nc4ccccc4[nH]3)o2)cc1", "activity change, negative = growth inhibition": 13.1}
{"smiles": "CCN(CC)CCn1c2ccccc2c2nc3ccc([N+](=O)[O-])cc3cc21", "activity change, negative = growth inhibition": -13.4}
{"smiles": "CN1CCN(c2nc(-c3cccc([N+](=O)[O-])c3)nc3ccccc23)CC1", "activity change, negative = growth inhibition": -12.8}
{"smiles": "CC(=O)Nc1cc(-c2ccc(N3CCN(C)CC3)cc2)cn2c(-c3cccc(C(C)=O)c3)cnc12", "activity change, negative = growth inhibition": -11}
{"smiles": "CCOC(=O)c1cnc2c(C)c(Cl)ccc2c1NCCCN1CCOCC1", "activity change, negative = growth inhibition": 7.57}
{"smiles": "CCOC(=O)c1cnc2c(C)cccc2c1NCCCN1CCOCC1", "activity change, negative = growth inhibition": 0.77}
{"smiles": "O=c1cc(CSc2n[nH]c(=O)n2C2CC2)c2ccc(O)cc2o1", "activity change, negative = growth inhibition": 2.63}
{"smiles": "CCN1CCc2c(sc(NC(=O)c3ccc(C(=O)c4ccccc4)cc3)c2C(N)=O)C1", "activity change, negative = growth inhibition": -14.2}
{"smiles": "CN1CCN(c2ncnc3c2[nH]c2ccc(F)cc23)CC1", "activity change, negative = growth inhibition": 7.02}
{"smiles": "Cc1cccn2c(=O)c3cc(C(=O)NCCN4CCOCC4)c(=N)n(CCN4CCOCC4)c3nc12", "activity change, negative = growth inhibition": -3.17}
{"smiles": "Cc1ccsc1-c1cc2nc(NCCCN(C)C)n(C)c(=O)c2s1", "activity change, negative = growth inhibition": -2.29}
{"smiles": "CN(C)CCCN(C(=O)c1ccco1)c1nc(-c2ccc(Cl)cc2)cs1", "activity change, negative = growth inhibition": -20.6}
{"smiles": "CCOC(=O)c1c(C)n(C)c2ccc(OCC(O)CN3CCN(C)CC3)cc12", "note": "(stereo not given)", "activity change, negative = growth inhibition": 9.74}
{"smiles": "O=C(CS(=O)(=O)c1ccccc1)Nc1ccc(Br)cn1", "activity change, negative = growth inhibition": 8.12}
{"smiles": "CN(C)CCCNc1nc2cc(-c3ccccc3)sc2c(=O)n1C", "activity change, negative = growth inhibition": -7.78}
{"smiles": "N=c1n(CCN2CCCCC2)c2ccccc2n1CC(=O)c1cccc([N+](=O)[O-])c1", "activity change, negative = growth inhibition": -13.2}
{"smiles": "CCN(CC)CCNc1ccc(CO)c2sc3ccccc3c(=O)c12", "activity change, negative = growth inhibition": -3.91}
{"smiles": "Cn1nc(-c2ccccc2)cc1NS(=O)(=O)c1ccc(C#N)cc1", "activity change, negative = growth inhibition": 1.14}
{"smiles": "Cc1ccc2nc(C)cc(Nc3ccc4c(c3)OCCO4)c2c1", "activity change, negative = growth inhibition": -16.2}
{"smiles": "COc1ccc2c(c1)c1ncn(CCN3CCCC3)c(=O)c1n2C", "activity change, negative = growth inhibition": 2.26}
{"smiles": "CN(C)CCNC(=O)c1cccc(-c2cnc3c(NC=O)cc(-c4ccc(S(C)(=O)=O)cc4)cn23)c1", "activity change, negative = growth inhibition": 5.28}
{"smiles": "CCN1CCN(c2nn3c(=O)c4ccccc4nc3c3ccccc23)CC1", "activity change, negative = growth inhibition": -13.4}
{"smiles": "CCN(CC)CC(=O)Nc1cccc2c1C(=O)c1ccccc1C2=O", "activity change, negative = growth inhibition": 7.08}
{"smiles": "Nc1cccc2nc3ccccc3cc12", "activity change, negative = growth inhibition": -12.2}
{"smiles": "CCN(CC)S(=O)(=O)c1ccc(Cl)c(C(=O)Nc2nnc(C)s2)c1", "activity change, negative = growth inhibition": 3.35}
{"smiles": "Cc1nc2nc(C)c(C)nc2nc1C", "activity change, negative = growth inhibition": 4.2}
{"smiles": "COC(=O)c1c(NC(=O)c2ccc(S(=O)(=O)N3CCOCC3)cc2)sc2c1CCN(C(C)C)C2", "activity change, negative = growth inhibition": 10.1}
{"smiles": "COc1cc(OC)c2nc(C)c3c(c2c1)N(c1ccc(O)cc1)CC3", "activity change, negative = growth inhibition": 6.2}
{"smiles": "CCOC(=O)c1cnc2c(ccc3ccccc32)c1NCCCN(C)C", "activity change, negative = growth inhibition": 5.51}
{"smiles": "CN(C)CCOc1nc(-c2ccccc2)nc2c1oc1ccccc12", "activity change, negative = growth inhibition": -10.9}
{"smiles": "Cc1c(OCC(=O)NC2CC(C)(C)NC(C)(C)C2)ccc2c1oc(=O)c1ccccc12", "activity change, negative = growth inhibition": 0.065}
